Screening data: PubChem BioAssay, Broad Institute
Statin myotox sup = protects C2C12 myotubes from simvastatin toxicity | ATP luminescence, 48 h; scaled: DMSO 0, geranylgeraniol control 100 | rescue of ATP level, % at 7.49 µM | hit rate 0.78% among 330,000 | AID 602340;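 active means mean ATP rescue above about 67%, or every replicate alone reaching that limit, limit read from the data, passing the limit was not always enough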;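 further: myotubes were challenged with 10 µM simvastatin during compound exposure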
F508del corr = correctors of CFTR F508del function in bronchial epithelial cells | CFBE cells, YFP halide quenching; stimulated with forskolin plus potentiator P3; % fluorescence drop versus neutral controls | activity (quench increase), % at 7.58 µM | hit rate 0.36% among 350,000;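 active means mean added fluorescence quench of at least 8% versus neutral control, with both replicates also reaching 8%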;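 further: cells transiently co-express mutant CFTR-F508del with the halide-sensitive YFP; corrector assay measuring rescue of mutant channel to the surface after 24 h compound exposure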
ARNT TACC3 PPI = ARNT/TACC3 interaction disruption; Q9Y6A5; AlphaScreen His-ARNT PAS-B/GST-TACC3 binding, luminescence; TACC3 fragment carries E629A point mutation; hit rate 0.66% among 390,000; inhibition, % at 9.99 µM;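 active means mean inhibition of replicates at least 50% and at least half of replicates each reaching 50%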;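 further: 0% = complete ARNT plus TACC3 wells and 100% = ARNT alone without TACC3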
PglD DTNB = blocks C. jejuni PglD acetyltransferase activity; inhibition, % at 12.5 µM; hit rate 0.098% among 360,000; purified PglD enzyme, DTNB colorimetric CoA detection; AID 602405; in the data active means inhibition above about 16%, passing the limit was not always enough
* = called active by the depositor; nt = not tested or not shown. A selection: hits, their analogues and other compounds. The true share with any hit is near 1.4%.

SMILES	Statin myotox sup	F508del corr	ARNT TACC3 PPI	PglD DTNB
N#CC1=C(N)N(c2ccccc2)C(=O)C1	106*	nt	1	0
Cc1ccccc1S(=O)(=O)N[C@H]1CC[C@@H](CCn2cc(-c3ccc(F)cc3)nn2)O[C@@H]1CO	-46	-1	0	-1
Cc1cc(C(=O)c2ccccc2)cc(C)c1O	nt	11*	3	nt
C[C@@H]1CN([C@@H](C)CO)C(=O)Cc2cc(NC(=O)Nc3ccc(C(F)(F)F)cc3)ccc2O[C@@H]1CN(C)Cc1ccc(C(=O)Nc2ccccc2N)cc1	-115	6	-28	6
Cc1cc(N2CC(C(=O)O)CC2=O)ccc1Br (configuration not stated)	76*	nt	-3	-1
CCCCc1ccc(S(=O)(=O)NCCc2ccncc2)cc1	126*	nt	-5	-1
CCOC(=O)CNc1c(-c2ccccc2)nc2ccc(Cl)cn12	98*	nt	14	-1
C[C@@H]1CN([C@H](C)CO)C(=O)Cc2cc(NC(=O)CCCCCC(=O)Nc3ccccc3N)ccc2O[C@H]1CN(C)Cc1ccc(Oc2ccccc2)cc1	104*	-3	9	0
Brc1ccc(CSc2ncnc3nc[nH]c23)cc1	0	1	-8	9
CN1C(=O)c2cc(NC(=O)C3CCC3)ccc2OC[C@H]2O[C@@H](CC(=O)NCc3ccccc3F)CC[C@@H]21	nt	-1	nt	nt
COc1cccc(C(CC(=O)NCC2CCCO2)NS(=O)(=O)c2ccc(C)cc2)c1OC (configuration not stated)	nt	nt	-3	-2
CCN(Cc1ccccc1)S(=O)(=O)c1ccc(C(=O)Nc2nnc(C3CC3)o2)cc1	-8	4	33	nt
CCOC(=O)N1CCN(C(=O)CSCC(=O)Nc2nc(-c3ccc4c(c3)OCO4)cs2)CC1	122*	nt	1	2
OC[C@H]1[C@@H](c2ccc(-c3ccccc3)cc2)[C@@H]2CN(Cc3ccccn3)CCCCN12	nt	0	nt	7
COc1ccc(S(=O)(=O)Nc2ccc3c(c2)CC(=O)N([C@@H](C)CO)C[C@H](C)[C@@H](CN(C)C(=O)NC2CCCCC2)O3)cc1	-24	-2	3	4
Cn1c(=O)c(=O)n(C)c2cc(N3CCOCC3)c(NS(=O)(=O)c3ccc(F)c(Cl)c3)cc21	nt	-1	-4	nt
Cc1ccc(NC(=O)COc2ccc(/C=N/NC(=O)CSCc3ccccc3)cc2)cc1	-6	nt	-12	-5
COc1ccc(N2Nc3n[nH]c(N)c3N2)cc1	106*	nt	1	-4
O=C(C[C@H]1CC[C@@H]2[C@H](COC[C@@H](O)CN2S(=O)(=O)c2ccc(F)cc2)O1)NCC1CC1	-4	1	9	1
COc1ccc2c3c(cccc13)C(=O)CC2	nt	12*	16	nt
O=C(CNC(=O)c1ccc(Br)o1)Nc1ccc(N2CCCCCC2)cc1	1	3	-1	-4
CCn1c(SCC(=O)Nc2nc(C)c(C(=O)OC)s2)nnc1C(C)C	82*	nt	0	3
COc1ccccc1Nc1c2c(nc3ccccc13)CCC2	-20	9.8*	-14	3
CC(Oc1ccc2c(c1)c1ccnc3c4ccccc4c(=O)n2c13)C(=O)NCCN1CCOCC1 (configuration not stated)	11	7	48*	-1
COc1cccc(C#Cc2ccc3c(c2)O[C@@H](CN(C)C)[C@@H](C)CN([C@H](C)CO)S3(=O)=O)c1	18	-1	4	5
SMILES	Statin myotox sup	F508del corr	ARNT TACC3 PPI	PglD DTNB
CCC(=O)N1C[C@@H](C)[C@@H](OC)CN(C)C(=O)c2cc(NC(=O)NC(C)C)ccc2OC[C@H]1C	8	2	-4	3
CN(C)S(=O)(=O)c1ccc(S(=O)(=O)N(CC(=O)Nc2ccccc2)CC2CCCO2)cc1 (configuration not stated)	85*	nt	-3	-5
CCc1cc[n+](-c2nc([O-])sc2C=O)cc1	108*	nt	9	4
c1ccc2c(c1)nc(-c1ccncc1)n2CCNc1nc(CN2CCCCC2)cs1	88*	-3	nt	3
COc1cccc(-c2ccc([C@@H]3[C@@H](CO)N(C(=O)C4CC4)C34CN(C(C)=O)C4)cc2)c1	nt	-2	nt	nt
O=C(NCc1cccnc1)c1cc(-c2ccccc2)on1	-4	nt	-1	4
CC(C)C#Cc1ccc2c(c1)O[C@H](CN(C)C)[C@@H](C)CN([C@H](C)CO)S2(=O)=O	2	1	-1	1
C[C@H](CO)N1C[C@H](C)[C@H](CN(C)C(=O)Nc2ccccc2)Oc2c(NS(=O)(=O)c3ccc(F)cc3)cccc2C1=O	-33	0	5	-2
CC=Cc1ccc2n(c1=O)C[C@@H]1[C@@H](CO)[C@H](C(=O)N3CCN(C)CC3)N(Cc3ccccc3OC)[C@H]21 (mixture of isomers)	-11	1	7	1
CCOC(=O)c1oc2cccc(OC(C)=O)c2c1C	147*	nt	-4	1
Cc1nc(NCc2ccco2)c2cn[nH]c2n1	95*	0	-4	-2
O=C(O)c1cc(Br)ccn1	18	1	-15	nt
C[C@H](CO)N1C[C@H](C)[C@@H](CN(C)Cc2ccc(Cl)c(Cl)c2)Oc2ccc(NC(=O)Cc3ccccc3)cc2CC1=O	86*	-2	7	-1
COc1ccccc1CNc1ncnc2c1nnn2Cc1ccccc1	126*	nt	4	-2
O=c1cc(N2CCOCC2)[nH]c(=O)n1C1CCCCC1	122*	nt	nt	2
C/C=C/c1ccc([C@@H]2[C@H](CO)N(C(=O)CN(C)C)C23CN(C(=O)C2CCCCC2)C3)cc1	nt	5	nt	nt
Cc1ccc(S(=O)(=O)N2CCOCC2)cc1C(=O)NC1CCCC1	5	0	-5	-1
CCCC(=O)Nc1ccc2c(c1)nc(CN1CCN(C(=O)OCC)CC1)n2CC	-46	12*	-2	4
Cn1c(=O)c(=O)n(C)c2cc(N3CCOCC3)c(NS(=O)(=O)c3ccc([N+](=O)[O-])cc3)cc21	109*	-1	3	-5
O=c1cc(N2CCN(c3ccccc3)CC2)[nH]c(=O)n1C1CCCCC1	-120	nt	-2	nt
Cc1ccc(-c2ccc3c(c2)O[C@@H](CN(C)Cc2ccccn2)[C@H](C)CN([C@H](C)CO)S3(=O)=O)cc1	-92	16*	9	2
COc1ccc(Cl)cc1C(=O)NNC(=O)CCNS(=O)(=O)c1ccccc1	-1	10*	0	-1
O=C(COc1ccccc1)Nc1nnc(-c2ccco2)o1	-10	0	74*	0
CCOC(=O)N1CCN(C2CC(=O)N(c3ccc(C)cc3)C2=O)CC1 (configuration not stated)	nt	nt	-6	-5
